KB-V1 cytotox: kills drug-selected multidrug resistant KB-V1 cells | KB-V1 MDR cells viability, CellTiter-Glo, 72 h | AID 1347076 | 400,000 tested, 3.4% active | Potency, µM (highest dose often 46.1 µM), most hits filed as cytotoxic; further: on the % scale 0 is the no-effect control and ±100 the full control effect; nearly all actives have a fitted effect of over 60% in size
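Drug-selected KB-V1 cells, grown in DMEM lacking phenol red with 10% FBS, receive compound titrations; after three days at 37 degrees C, surviving cell ATP is quantified by CellTiter-Glo luminescence and responses normalized and curve-fitted.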
MCF10A rerep: inducers of DNA re-replication in MCF 10A breast cells; MCF 10A DNA re-replication, Hoechst nuclear intensity, 48 h; 350,000 tested, 2.9% active; Potency, µM (series often up to 46.1 µM), without a hit: top-dose activity, positive = re-replication, actives largely listed as activators; further: % of control where 0% means no effect; nearly all actives have a fitted effect of over 50% in size
KB-3-1 tox: kills parental KB-3-1 adenocarcinoma cells. Potency, µM (highest dose often 46.1 µM), usual class: cytotoxic. 400,000 tested, 1.4% active. KB-3-1 viability, CellTiter-Glo ATP luminescence, 72 h; further: on the % scale 0 is the no-effect control and ±100 the full control effect; nearly all actives have a fitted effect of over 60% in size
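72 h, 37 °C compound treatment of KB-3-1 parental cells; CellTiter-Glo added, 10 min, luminescence read. Data corrected against DMSO-only plates and normalized before curve fitting.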
RORg inh: blocks mouse ROR gamma transcriptional activity | Potency, µM (top dose mostly 53.6 µM), for inactives: at the top dose activity change, negative = inhibition, hits mostly inhibitors | AID 2551 | 310,000 tested, 5.4% active | P51450 | Drosophila S2 Gal4-RORgamma UAS-luciferase reporter, 20 h; further: on the % scale 0 is the no-effect control and ±100 the full control effect; nearly all actives have a fitted effect of over 60% in size
Target sequence (P51450 whole entry, looked up, the tested form may be a part): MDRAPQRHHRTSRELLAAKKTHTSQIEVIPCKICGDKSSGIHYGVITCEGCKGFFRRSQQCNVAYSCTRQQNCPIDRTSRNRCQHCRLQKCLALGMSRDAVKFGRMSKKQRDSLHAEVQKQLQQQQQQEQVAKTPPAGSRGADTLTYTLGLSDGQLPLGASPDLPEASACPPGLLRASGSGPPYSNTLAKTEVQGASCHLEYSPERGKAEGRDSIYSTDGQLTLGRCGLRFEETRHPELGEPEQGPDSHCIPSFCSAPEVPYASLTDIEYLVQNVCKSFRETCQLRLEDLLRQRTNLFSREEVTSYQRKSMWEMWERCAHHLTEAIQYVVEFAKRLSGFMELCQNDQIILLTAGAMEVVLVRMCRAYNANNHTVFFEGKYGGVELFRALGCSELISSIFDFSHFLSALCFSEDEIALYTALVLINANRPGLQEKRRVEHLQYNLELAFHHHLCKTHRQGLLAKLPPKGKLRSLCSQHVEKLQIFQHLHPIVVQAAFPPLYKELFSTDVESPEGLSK
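Compounds are pin-transferred onto Drosophila Schneider cells expressing a copper-inducible Gal4–ROR gamma transactivation domain fusion. After 1 hr, copper sulfate is added to 700 uM final; luciferase is read 20 hr later.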
SW480 rereplic: inducers of DNA re-replication in SW480 colon cancer cells; SW480 DNA re-replication, Hoechst DNA content imaging, 48 h; Potency, µM (doses to about 46.1 µM), inactives show at the highest dose re-replication activation, usual class: activators; 340,000 tested, 1.8% active; AID 624297; further: % of control where 0% means no effect; nearly all actives have a fitted effect of over 55% in size
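Cells (250 per well) received 23 nL compound or DMSO by pin tool and were kept 48 hr at 37 C, 5% CO2. Nuclei were then stained with Hoechst for 40 min and scanned for DNA content.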
VP16 counter: Gal4-VP16 reporter inhibition counter-screen | Drosophila S2 Gal4-VP16 UAS-luciferase, luminescence, 20 h | AID 2546 | 310,000 tested, 3.5% active | Potency, µM (highest dose often 53.6 µM), for inactives: at the highest dose activity, negative = inhibition, actives largely listed as inhibitors;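 further: Gal4-VP16 expression switched on by copper sulfate through the metallothionein promoter; on the % scale 0 is the no-effect control and ±100 the full control effect; nearly all actives have a fitted effect of over 50% in size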
Active calls of the source: *; [ ] = remark or other dose. The list is not random: actives were taken first. Their share in the collection is about 10%. The call rests on the fitted dose curve; in most records, active means well fitted curve in the direction sought with a large enough effect; inconclusive means small, poorly fitted or top-dose-only effect, or another doubt; inactive means no such curve, though single readings can be large; an effect the other way counts as inactive or inconclusive. Potency means the concentration at half of the fitted maximal effect.

Screening COc1cccc(/C=C/C(=O)Nc2ccc3nc(N4CCN(C)CC4)cc(C)c3c2)c1OC returned KB-V1 cytotox inactive and KB-3-1 tox inactive.
`COc1cc(/C=N/N=C(/C(=O)c2ccccc2)c2ccccc2)cc(OC)c1O` gave KB-V1 cytotox 9.2µM*, MCF10A rerep inconclusive, KB-3-1 tox inactive, RORg inh inconclusive, SW480 rereplic 3% and VP16 counter -26%.
`CCNC(=S)N(Cc1cc2cccc(C)c2[nH]c1=O)C1CCCC1` gave KB-V1 cytotox 18µM*, MCF10A rerep 1%, KB-3-1 tox inconclusive, RORg inh inconclusive, SW480 rereplic -146% and VP16 counter inconclusive.
For CCc1ccc(S(=O)(=O)/N=C2\C=C(NS(=O)(=O)c3ccccc3)C(=O)c3ccccc32)cc1 the results were KB-V1 cytotox inactive, MCF10A rerep 12%, KB-3-1 tox inactive, RORg inh -19%, SW480 rereplic 12% and VP16 counter -3%.
CCCNC(=O)NC(=O)CSc1nc2cc(C(=O)OC)ccc2c(=O)n1-c1ccccc1 was read as KB-V1 cytotox inactive, MCF10A rerep -5%, KB-3-1 tox inactive, RORg inh -3%, SW480 rereplic 2% and VP16 counter inconclusive.
For COc1ccc([C@]23Cc4ccccc4C(O2)c2c(cc(-c4ccccc4)oc2=O)O3)cc1 the results were RORg inh 39%[10 µM] and VP16 counter -5%[10 µM].
Cc1ccc(CN2CCC(C)(Oc3ccc(Cl)cc3)C2)cc1 (stereo not drawn) was read as KB-V1 cytotox inconclusive and KB-3-1 tox inactive.
`OC(C1=C/C(=C\c2ccncc2)c2ccccc21)c1ccncc1` (stereo not drawn) gave KB-V1 cytotox 16µM* and KB-3-1 tox inconclusive.
For Cc1cc(SCC(=O)N(C)CC(=O)Nc2ccc(F)cc2)nc2ccccc12 the results were KB-V1 cytotox 5.2µM*, MCF10A rerep -54%, KB-3-1 tox inactive, RORg inh 3%, SW480 rereplic -75% and VP16 counter -4%.
Cn1nnnc1SCCCNCc1cc(Br)ccc1OCc1ccccc1 was read as KB-V1 cytotox inactive and KB-3-1 tox inactive.
For COc1ccc(S(=O)(=O)Nc2cc(S(=O)(=O)c3ccccc3)c(O)c(C)c2C)cc1 the results were KB-V1 cytotox inactive and KB-3-1 tox inactive.
`Cc1ccc(C)c(-n2c3nc(=O)[nH]c(=O)c-3cc3cc([N+](=O)[O-])ccc32)c1` gave KB-V1 cytotox inactive, MCF10A rerep inconclusive, KB-3-1 tox 23µM*, RORg inh 10µM*, SW480 rereplic 3.2µM* and VP16 counter 11µM*.
COC(=O)c1sc(NC(=S)NC(=O)c2cccc(C)c2)nc1C was read as KB-V1 cytotox inactive, MCF10A rerep -3%, KB-3-1 tox inactive, RORg inh 4µM*, SW480 rereplic -2% and VP16 counter inconclusive.
Screening CC1=NN(C(=O)Cn2ccc([N+](=O)[O-])n2)C(O)(C(F)(F)F)C1 (stereo not drawn) returned KB-V1 cytotox inconclusive, MCF10A rerep 9%, KB-3-1 tox inactive, RORg inh inconclusive, SW480 rereplic -191% and VP16 counter inconclusive.
S=C1NC(c2ccccc2)=NCN1c1ccccc1 was read as KB-V1 cytotox inactive, MCF10A rerep 2%, KB-3-1 tox inactive, RORg inh 10µM*, SW480 rereplic -2% and VP16 counter 1%.
`CCOC(=O)C1CCN(C(=O)CN(C)S(=O)(=O)c2cc(C)ccc2OC)CC1` gave KB-V1 cytotox 23µM*, MCF10A rerep 1%, KB-3-1 tox inactive, RORg inh -13%, SW480 rereplic 2% and VP16 counter 3%.
`CN1/C(=C\C(=O)COc2ccc3c(c2)OCO3)C(C)(C)c2ccccc21` gave KB-V1 cytotox inconclusive, MCF10A rerep 13µM*, KB-3-1 tox inconclusive, RORg inh 9%, SW480 rereplic inconclusive and VP16 counter inconclusive.
For COc1ccc(CC(=O)OCC(=O)N2N=C(c3ccccc3)CC2c2ccc(OC)cc2)cc1 (stereo not drawn) the results were KB-V1 cytotox 21µM*, MCF10A rerep inconclusive, KB-3-1 tox inactive, RORg inh 17%, SW480 rereplic 24% and VP16 counter -8%.
Screening Cc1sc2c(c1C)c(=O)n(-c1cccc(C(F)(F)F)c1)c(=O)n2Cc1ccccc1C#N returned KB-V1 cytotox inactive and KB-3-1 tox inactive.
`Clc1ccc(-c2cc3nc(NCc4cccc(Cl)c4)ccn3n2)cc1` gave KB-V1 cytotox inactive and KB-3-1 tox inactive.
For Cc1ccccc1N=Cc1cc2c(cc1O)OC(N)=C(C#N)C2c1ccccc1 (stereo not drawn) the results were KB-V1 cytotox inconclusive, MCF10A rerep 18µM*, KB-3-1 tox inactive, RORg inh -17%, SW480 rereplic inconclusive and VP16 counter -30%.
For C=C1C=C(C)n2ncc(C(=O)N(CCc3ccccc3)Cc3ccccc3)c2N1 the results were KB-V1 cytotox inactive and KB-3-1 tox inactive.
`CC1(C(=O)O)CCN1C(=O)c1ccccc1F` (stereo not drawn) gave KB-V1 cytotox inactive and KB-3-1 tox inactive.
`O=C(Nc1ccccc1C(=O)NC1CCCC1)NC1CCCC1` gave KB-V1 cytotox inactive, MCF10A rerep 254%[0.0737 µM], KB-3-1 tox inactive, RORg inh 4%, SW480 rereplic -13% and VP16 counter 2%.
COc1cc(NC(=O)c2cc(Br)cc(C)c2OC)ccc1NC(=O)C(C)C was read as KB-V1 cytotox inactive, MCF10A rerep 4%, KB-3-1 tox inactive, RORg inh -3%, SW480 rereplic 4% and VP16 counter -1%.
For CNc1nc(-c2cccs2)cc(C(F)(F)F)c1C#N the results were KB-V1 cytotox inactive, MCF10A rerep 18µM*, KB-3-1 tox inactive, RORg inh -6%, SW480 rereplic 5.8µM* and VP16 counter -1%.
CC(C)c1ccccc1OCCNC(=S)NC(=O)c1cccnc1 was read as KB-V1 cytotox inconclusive, MCF10A rerep inconclusive, KB-3-1 tox inactive, RORg inh 3.5µM*, SW480 rereplic 17% and VP16 counter inconclusive.
Screening O=C(O)c1ccc2c(=O)n(-c3ccccc3)c(=S)[nH]c2c1 returned KB-V1 cytotox inactive, MCF10A rerep 8%, KB-3-1 tox inactive, RORg inh 9%, SW480 rereplic -3% and VP16 counter -4%.
